# Bioassay records from PubChem.
# Shown are actives, neighbours in structure and some others; about 9.9% of the full set was active somewhere.
# SW480 rereplic = DNA re-replication induction in SW480 cells; SW480 DNA re-replication, Hoechst DNA content imaging, 48 h; Potency, µM (doses to about 46.1 µM), for inactives: at the highest dose re-replication activation, most hits filed as activators; 1.8% of 340,000 active; further: potency means the concentration at half of the fitted maximal effect; % of control where 0% means no effect; nearly all actives have a fitted effect of over 55% in size
#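 Treated cells incubate 48 hr (37 C, 5% CO2), are stained 40 min with Hoechst, and nuclear fluorescence is enumerated; a rise in nuclei with high DNA signal marks re-replication.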
# IL1B secr inh = inflammasome signaling inhibition, IL-1 beta readout. activity change, % at 57.5 µM. THP-1 LPS/ATP IL-1B secretion, AlphaLISA, 16 h; hits give low values. 4.7% of 360,000 active; in the data active means activity change below about -50%; inconclusive means mostly about -30% to -49%; further: on the % scale 0 is the no-effect control and ±100 the full control effect
#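 THP-1 cells pretreated 1 hr with compounds (up to 57.5 uM final), then stimulated with LPS (250 ng/mL final) plus ATP (1.25 mM final); secreted IL-1B measured by AlphaLISA after 16 hr, decreased signal indicating inhibition.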
# KB-V1 cytotox = KB-V1 MDR subline cytotoxicity | KB-V1 MDR cells viability, CellTiter-Glo, 72 h | 3.4% of 400,000 active | Potency, µM (highest dose often 46.1 µM), hits mostly cytotoxic; further: potency means the concentration at half of the fitted maximal effect; on the % scale 0 is the no-effect control and ±100 the full control effect; nearly all actives have a fitted effect of over 60% in size
#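 Cells of the MDR subline KB-V1 are plated, dosed with compound at multiple concentrations, and incubated 72 h at 37 degrees C; CellTiter-Glo is then added and luminescence read after 10 min.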
# MCF10A rerep = DNA re-replication induction in MCF 10a cells. MCF 10A DNA re-replication, Hoechst nuclear intensity, 48 h. Potency, µM (top dose mostly 46.1 µM), inactives show at the top dose activity, positive = re-replication, actives largely listed as activators. 2.9% of 350,000 active. AID 624296; further: potency means the concentration at half of the fitted maximal effect; % of control where 0% means no effect; nearly all actives have a fitted effect of over 50% in size
# KB-3-1 tox = kills parental KB-3-1 adenocarcinoma cells | KB-3-1 viability, CellTiter-Glo ATP luminescence, 72 h | Potency, µM (doses to about 46.1 µM), usual class: cytotoxic | 1.4% of 400,000 active | AID 1347075; further: potency means the concentration at half of the fitted maximal effect; on the % scale 0 is the no-effect control and ±100 the full control effect; nearly all actives have a fitted effect of over 60% in size
#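 Cells are dispensed, compounds pinned in, plates held at 37 °C for 72 h, then CellTiter-Glo is added and luminescence read after 10 minutes. Cell line: parental KB-3-1 in phenol-red-free DMEM, 10% FBS.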
# * hit, by the source's call; i = inactive; u = inconclusive; x = no result shown; [ ] = another dose, or the depositor's remark. Unless noted, the call rests on the fitted dose curve; in most records, active means well fitted curve in the direction sought with a large enough effect; inconclusive means small, poorly fitted or top-dose-only effect, or another doubt; inactive means no such curve, though single readings can be large; an effect the other way counts as inactive or inconclusive.
SMILES,SW480 rereplic,IL1B secr inh,KB-V1 cytotox,MCF10A rerep,KB-3-1 tox
COc1ccc(NC(=O)N2CCC(n3cnc4ccccc43)CC2)cc1,-209.9%[1.84 µM],-12.7,i,0.6%,i
COc1cc(NC(=O)CCc2nnc3ccc(N4CCOCC4)nn23)cc(OC)c1OC,-2.1%,0.0,i,3.7%,i
CCn1c(Cn2nnc(-c3ccccc3)n2)nnc1SCC(=O)Nc1cccc(C(C)=O)c1,u,u,i,20.6µM*,i
CCCCC(=O)NC(c1ccccc1Cl)c1c(O)ccc2ccccc12 (stereo unspecified),5.9%,-89.4*,i,11.3%,i
COc1ccccc1N(Cc1ccccc1)S(=O)(=O)c1cccc(C(=O)N2CCCCC2)c1,-4.4%,-57.9*,i,u,i
Nc1n[nH]c(N)c1N=Nc1ccccc1,16.4µM*,-66.4*,i,-12.6%,i
COc1ccc(Nc2nc3cc(C)ccc3cc2C#N)cc1,-3.6%,29.3,i,3.0%,i
NNc1nc2c(Cl)c(Cl)ccc2s1,-1.7%,-59.7*,i,u,i
CCCCCC(=O)Nc1ccc(-c2csc(N)n2)cc1,0.8%,-75.9*,i,u,i
Cc1ccc(C2=N/C(=C\N3CCCCC3)C(=O)O2)cc1,7.4%,-63.4*,u,u,i
Cc1nn2c(-c3ccccc3)nnc2c2ccccc12,-2.0%,-8.6,5.8µM*,0.4%,u
CC(=O)c1cccc(NC(=S)NCCc2ccc(Cl)cc2)c1,-0.5%,-92.3*,18.4µM*,13.7%,u
CCCOc1ccc(-c2nnn(CC(=O)Nc3cccc(C(=O)OC)c3)n2)cc1,8.0%,27.9,13µM*,16.4%,i
CN1c2ccccc2N(C)C1c1ccc2c(c1)OCO2,1.0%,29.1,i,0.4%,5.8µM*
C=CCn1c(Sc2ncc([N+](=O)[O-])s2)n[nH]c1=O,-4.7%,-102.9*,i,29.5%,u
COc1ccc(N2CCN(C3CCCN(C(=O)C4=C(C)OCCO4)C3)CC2)cc1 (stereo unspecified),-2.0%,14.2,i,1.5%,i
Cc1ccc(NC(=O)CC(C)S(=O)(=O)c2ccc3c(c2)NC(=O)CO3)cc1Cl (stereo unspecified),x,x,i,x,i
O=C(NNc1c2ccccc2nc2ccccc12)c1ccc(Cl)cc1,u,-9.2,i,6.6%,u
COc1ccc(Nc2nc3cc(C)ccc3cc2C#N)c(OC)c1,u,62.1,i,u,2.06µM*
COc1ccc(CNC(=O)Cn2ccc3cc(S(=O)(=O)N4CCCCC4)ccc32)c(OC)c1,x,x,i,x,i
Cc1ccc(OCC(=O)N(C)CC(=O)Nc2cccc(F)c2)cc1,-4.4%,0.0,i,0.4%,i
Cc1ccc(S(=O)(=O)N2CCOCC2)cc1C(=O)Nc1ccc(N2CCCCCC2)cc1,31.1%,-52.9*,u,u,3.66µM*
Cc1cc(C)nc(N2CCCC(C(=O)Nc3cc(F)ccc3C)C2)n1 (stereo unspecified),-2.2%,27.8,16.4µM*,-4.1%,i
CCOC(=O)c1c(-c2ccc(C)o2)csc1NC(=S)NC(=O)c1cccs1,-22.0%,12.0,i,24.3%,u
CCOCc1cc(C2NC(=O)NC(C)=C2C(=O)OCC)ccc1OC (stereo unspecified),-2.5%,-4.4,i,-14.0%,i
SMILES,SW480 rereplic,IL1B secr inh,KB-V1 cytotox,MCF10A rerep,KB-3-1 tox
CC1CCCCC12NC(=O)N(CC(=O)NCCc1c[nH]c3ccccc13)C2=O (stereo unspecified),16.6%,-8.1,i,-1.7%,i
CCOc1cccc(CNCCO)c1OCc1ccc(Cl)cc1,14.2%,-54.7*,i,-1.1%,i
C[C@@]12CCC=C[C@H]1[C@H](c1ccc3ccccc3c1Br)N(Cc1ccccc1)C2=O,18.1%,-54.5*,u,u,u
CC(=O)NC(=S)Nc1sc2c(c1C(N)=O)CCC(C)C2 (stereo unspecified),2.6%,u,i,-1.9%,i
C=CCN(CC=C)C(=O)C(=O)c1cc(C)n(-c2ccc([N+](=O)[O-])cc2)c1C,-7.0%,9.7,7.31µM*,-7.2%,i
CCC(CC)c1nn2c(=O)cc(COc3ccc(NC(=O)c4cccc(C)c4)cc3)nc2s1,x,x,i,x,i
CC1(C(=O)OCC(=O)Nc2nc(-c3ccc(F)c(F)c3)cs2)CC1(Cl)Cl (stereo unspecified),6.8%,-15.2,x,u,x
Cn1c(=O)c2nc(NCc3ccccc3)cnc2n(C)c1=O,0.8%,8.3,18.4µM*,0.4%,i
CCCCOC(=O)Nc1ccc(C(C)C)cc1,0.0%,-59.9*,i,10.7%,i
Cc1cc(=O)oc2cc(Oc3ccc([N+](=O)[O-])cc3[N+](=O)[O-])ccc12,-36.4%,-104.0*,u,u,i
Cc1cccc(-n2ncc3c(NCc4ccccc4)ncnc32)c1,16.4µM*,22.7,6.51µM*,6.51µM*,3.26µM*
CCc1ccc(OC)c(S(=O)(=O)Nc2ccc(Cc3ccncc3)cc2)c1,u,-76.1*,u,u,u
COc1ccccc1CCNC(=O)c1ccc2c(c1)c(C)c(C)n2C,x,x,i,x,i
CN1CCN(c2ccc(S(=O)(=O)N3CCOCC3)cc2NC(=O)COc2ccc(F)cc2Cl)CC1,u,-12.7,x,-2.7%,x
O=C1N=c2ccccc2=C1c1sc(=S)n(NC(=O)c2ccccc2)c1O,2.0%,45.6,i,-2.7%,i
O=C(Cc1ccccc1)Nc1nnc(-c2ccncc2)s1,x,x,i,x,i
CCC(C)(C)NC(=O)c1ccc(Sc2nncn2C)c([N+](=O)[O-])c1,-2.4%,-11.9,u,1.1%,i
COCCCN(C(=O)c1ccco1)c1nc(-c2ccc(OC)cc2)cs1,17.8%,-15.8,u,u,i
COC(=O)/C(C#N)=C/c1c(N2CCN(c3ccccc3)CC2)nc2ccccn2c1=O,2.0%,-7.3,i,5.8%,i
O=C(CN1CCN(S(=O)(=O)c2ccccc2)CC1)NC(=O)NCc1ccco1,-0.7%,13.3,i,8.5%,i
C=CCNC(=O)c1c(N)n(-c2cccc(S(N)(=O)=O)c2)c2nc3ccccc3nc12,4.11µM*,-58.8*,i,3.26µM*,u
O=C(CCl)N(CCCNC(=O)C(F)(F)F)c1ccc([N+](=O)[O-])cc1,u,-100.5*,i,u,i
COCCNC(=O)CSc1nc2cc(OC)c(OC)cc2c(=O)n1Cc1ccc(OC)cc1,7.5%,9.4,2.59µM*,14.0%,i
CN(C(=O)c1ccc(Br)o1)C1CCS(=O)(=O)C1 (stereo unspecified),-1.4%,-5.7,u,-2.4%,u
CCc1ccc(NC(=O)CSc2nc3cc(C(=O)OC)ccc3c(=O)n2Cc2ccco2)cc1,17.3%,-8.5,i,-182.1%[0.0737 µM],i
CCOc1ccccc1NS(=O)(=O)c1ccc(OC)c(OC)c1,-24.0%,6.0,25.9µM*,16.0%,i
